Menin-MLL TR inh: displaces Texas Red mutant MLL peptide from human menin. O00255. 0.23% of 270,000 active. AID 1768. Menin + Texas Red MLL mutant peptide, fluorescence polarization. Potency, µM (doses to about 61.6 µM), without a hit: at the highest dose FP activity change, negative = inhibition, actives largely listed as inhibitors; active = well fitted inhibition curve with a large enough effect in the polarisation, with a control signal flat, not every such curve was filed as active; inconclusive = small, poorly fitted or top-dose-only effect, or effect the other way, or a change in a side signal; inactive = no such curve, though single readings can be large or run the other way; the % refers to the polarisation; note: potency is the fitted concentration of half-maximal effect; % of control where 0% means no effect
Menin-MLL FL inh: inhibitors of human menin-MLL interaction, wild-type MLL peptide. Fluorescence polarization, fluorescein-MLL peptide displacement from menin. FP activity change, % at 61.4 µM. 290,000 tested, under 10 active. AID 1766; active = well fitted curve in the direction sought with a large enough effect in the polarisation, not every such curve was filed as active; inconclusive = small, poorly fitted or top-dose-only effect, or effect the other way, or a change in a side signal; inactive = no such curve, though single readings can be large or run the other way; the % refers to the polarisation; note: % of control where 0% means no effect
ClpP mod: qHTS Assay for Activators of ClpP; 1.9% of 340,000 active; AID 651965, 2013; Potency, µM (series often up to 57.5 µM), without a hit: at the highest dose activity change, negative = active; purified B. subtilis ClpP, FRET peptide cleavage, 20 min; active = well fitted falling curve with a large enough effect; inconclusive = small, poorly fitted or top-dose-only effect; inactive = no such curve, though single readings can be large or run the other way; note: potency is the fitted concentration of half-maximal effect; the source files actives as falling curves though it sought activators and does not explain the sign; nearly all actives have a fitted effect of over 65% in size
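ClpP 10 microg/mL final, pH 8 Tris/KCl buffer with BSA, glycerol, Tween-20; compound pinned in; FRET-FV substrate; RT 20 min; Ex320/Em430; ΔFRET vs ADEP 5.8 microM, DMSO, no enzyme.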
p53 reactivator: re-activators of mutant p53. H1299 p53-A138V BP100-luciferase reporter, luminescence, 24 h. 0.063% of 320,000 active. Potency, µM (top dose mostly 92.2 µM), for inactives: at the top dose activity change, positive = activation, actives largely listed as activators; active = well fitted activation curve with a large enough effect; inconclusive = small, poorly fitted or top-dose-only effect; inactive = no such curve, though single readings can be large or run the other way; note: potency is the fitted concentration of half-maximal effect; % of control where 0% means no effect; nearly all actives have a fitted effect of over 45% in size
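H1299 (p53-null), stable ts p53-A138V + BP100-Luc; 1000 cells/well, Opti-MEM/10% FBS; cpd 4 pt, 1:5; 24 h, 37 deg C, 5% CO2; detection reagent 10 min RT; luminescence.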
MLL CXXC-DNA inh: inhibitors of human MLL CXXC domain-DNA interaction; Q03164; Potency, µM (highest dose often 115 µM), without a hit: at the top dose activity change, negative = inhibition, hits mostly inhibitors; AID 2662; 0.037% of 290,000 active; MLL-CXXC / FITC-HOXA9 DNA fluorescence polarization; active = well fitted inhibition curve with a large enough effect in the polarisation, with a control signal flat, not every such curve was filed as active; inconclusive = small, poorly fitted or top-dose-only effect, or effect the other way, or a change in a side signal; inactive = no such curve, though single readings can be large or run the other way; the % refers to the polarisation; note: potency is the fitted concentration of half-maximal effect
Target sequence (Q03164 whole entry, looked up, the tested form may be a part): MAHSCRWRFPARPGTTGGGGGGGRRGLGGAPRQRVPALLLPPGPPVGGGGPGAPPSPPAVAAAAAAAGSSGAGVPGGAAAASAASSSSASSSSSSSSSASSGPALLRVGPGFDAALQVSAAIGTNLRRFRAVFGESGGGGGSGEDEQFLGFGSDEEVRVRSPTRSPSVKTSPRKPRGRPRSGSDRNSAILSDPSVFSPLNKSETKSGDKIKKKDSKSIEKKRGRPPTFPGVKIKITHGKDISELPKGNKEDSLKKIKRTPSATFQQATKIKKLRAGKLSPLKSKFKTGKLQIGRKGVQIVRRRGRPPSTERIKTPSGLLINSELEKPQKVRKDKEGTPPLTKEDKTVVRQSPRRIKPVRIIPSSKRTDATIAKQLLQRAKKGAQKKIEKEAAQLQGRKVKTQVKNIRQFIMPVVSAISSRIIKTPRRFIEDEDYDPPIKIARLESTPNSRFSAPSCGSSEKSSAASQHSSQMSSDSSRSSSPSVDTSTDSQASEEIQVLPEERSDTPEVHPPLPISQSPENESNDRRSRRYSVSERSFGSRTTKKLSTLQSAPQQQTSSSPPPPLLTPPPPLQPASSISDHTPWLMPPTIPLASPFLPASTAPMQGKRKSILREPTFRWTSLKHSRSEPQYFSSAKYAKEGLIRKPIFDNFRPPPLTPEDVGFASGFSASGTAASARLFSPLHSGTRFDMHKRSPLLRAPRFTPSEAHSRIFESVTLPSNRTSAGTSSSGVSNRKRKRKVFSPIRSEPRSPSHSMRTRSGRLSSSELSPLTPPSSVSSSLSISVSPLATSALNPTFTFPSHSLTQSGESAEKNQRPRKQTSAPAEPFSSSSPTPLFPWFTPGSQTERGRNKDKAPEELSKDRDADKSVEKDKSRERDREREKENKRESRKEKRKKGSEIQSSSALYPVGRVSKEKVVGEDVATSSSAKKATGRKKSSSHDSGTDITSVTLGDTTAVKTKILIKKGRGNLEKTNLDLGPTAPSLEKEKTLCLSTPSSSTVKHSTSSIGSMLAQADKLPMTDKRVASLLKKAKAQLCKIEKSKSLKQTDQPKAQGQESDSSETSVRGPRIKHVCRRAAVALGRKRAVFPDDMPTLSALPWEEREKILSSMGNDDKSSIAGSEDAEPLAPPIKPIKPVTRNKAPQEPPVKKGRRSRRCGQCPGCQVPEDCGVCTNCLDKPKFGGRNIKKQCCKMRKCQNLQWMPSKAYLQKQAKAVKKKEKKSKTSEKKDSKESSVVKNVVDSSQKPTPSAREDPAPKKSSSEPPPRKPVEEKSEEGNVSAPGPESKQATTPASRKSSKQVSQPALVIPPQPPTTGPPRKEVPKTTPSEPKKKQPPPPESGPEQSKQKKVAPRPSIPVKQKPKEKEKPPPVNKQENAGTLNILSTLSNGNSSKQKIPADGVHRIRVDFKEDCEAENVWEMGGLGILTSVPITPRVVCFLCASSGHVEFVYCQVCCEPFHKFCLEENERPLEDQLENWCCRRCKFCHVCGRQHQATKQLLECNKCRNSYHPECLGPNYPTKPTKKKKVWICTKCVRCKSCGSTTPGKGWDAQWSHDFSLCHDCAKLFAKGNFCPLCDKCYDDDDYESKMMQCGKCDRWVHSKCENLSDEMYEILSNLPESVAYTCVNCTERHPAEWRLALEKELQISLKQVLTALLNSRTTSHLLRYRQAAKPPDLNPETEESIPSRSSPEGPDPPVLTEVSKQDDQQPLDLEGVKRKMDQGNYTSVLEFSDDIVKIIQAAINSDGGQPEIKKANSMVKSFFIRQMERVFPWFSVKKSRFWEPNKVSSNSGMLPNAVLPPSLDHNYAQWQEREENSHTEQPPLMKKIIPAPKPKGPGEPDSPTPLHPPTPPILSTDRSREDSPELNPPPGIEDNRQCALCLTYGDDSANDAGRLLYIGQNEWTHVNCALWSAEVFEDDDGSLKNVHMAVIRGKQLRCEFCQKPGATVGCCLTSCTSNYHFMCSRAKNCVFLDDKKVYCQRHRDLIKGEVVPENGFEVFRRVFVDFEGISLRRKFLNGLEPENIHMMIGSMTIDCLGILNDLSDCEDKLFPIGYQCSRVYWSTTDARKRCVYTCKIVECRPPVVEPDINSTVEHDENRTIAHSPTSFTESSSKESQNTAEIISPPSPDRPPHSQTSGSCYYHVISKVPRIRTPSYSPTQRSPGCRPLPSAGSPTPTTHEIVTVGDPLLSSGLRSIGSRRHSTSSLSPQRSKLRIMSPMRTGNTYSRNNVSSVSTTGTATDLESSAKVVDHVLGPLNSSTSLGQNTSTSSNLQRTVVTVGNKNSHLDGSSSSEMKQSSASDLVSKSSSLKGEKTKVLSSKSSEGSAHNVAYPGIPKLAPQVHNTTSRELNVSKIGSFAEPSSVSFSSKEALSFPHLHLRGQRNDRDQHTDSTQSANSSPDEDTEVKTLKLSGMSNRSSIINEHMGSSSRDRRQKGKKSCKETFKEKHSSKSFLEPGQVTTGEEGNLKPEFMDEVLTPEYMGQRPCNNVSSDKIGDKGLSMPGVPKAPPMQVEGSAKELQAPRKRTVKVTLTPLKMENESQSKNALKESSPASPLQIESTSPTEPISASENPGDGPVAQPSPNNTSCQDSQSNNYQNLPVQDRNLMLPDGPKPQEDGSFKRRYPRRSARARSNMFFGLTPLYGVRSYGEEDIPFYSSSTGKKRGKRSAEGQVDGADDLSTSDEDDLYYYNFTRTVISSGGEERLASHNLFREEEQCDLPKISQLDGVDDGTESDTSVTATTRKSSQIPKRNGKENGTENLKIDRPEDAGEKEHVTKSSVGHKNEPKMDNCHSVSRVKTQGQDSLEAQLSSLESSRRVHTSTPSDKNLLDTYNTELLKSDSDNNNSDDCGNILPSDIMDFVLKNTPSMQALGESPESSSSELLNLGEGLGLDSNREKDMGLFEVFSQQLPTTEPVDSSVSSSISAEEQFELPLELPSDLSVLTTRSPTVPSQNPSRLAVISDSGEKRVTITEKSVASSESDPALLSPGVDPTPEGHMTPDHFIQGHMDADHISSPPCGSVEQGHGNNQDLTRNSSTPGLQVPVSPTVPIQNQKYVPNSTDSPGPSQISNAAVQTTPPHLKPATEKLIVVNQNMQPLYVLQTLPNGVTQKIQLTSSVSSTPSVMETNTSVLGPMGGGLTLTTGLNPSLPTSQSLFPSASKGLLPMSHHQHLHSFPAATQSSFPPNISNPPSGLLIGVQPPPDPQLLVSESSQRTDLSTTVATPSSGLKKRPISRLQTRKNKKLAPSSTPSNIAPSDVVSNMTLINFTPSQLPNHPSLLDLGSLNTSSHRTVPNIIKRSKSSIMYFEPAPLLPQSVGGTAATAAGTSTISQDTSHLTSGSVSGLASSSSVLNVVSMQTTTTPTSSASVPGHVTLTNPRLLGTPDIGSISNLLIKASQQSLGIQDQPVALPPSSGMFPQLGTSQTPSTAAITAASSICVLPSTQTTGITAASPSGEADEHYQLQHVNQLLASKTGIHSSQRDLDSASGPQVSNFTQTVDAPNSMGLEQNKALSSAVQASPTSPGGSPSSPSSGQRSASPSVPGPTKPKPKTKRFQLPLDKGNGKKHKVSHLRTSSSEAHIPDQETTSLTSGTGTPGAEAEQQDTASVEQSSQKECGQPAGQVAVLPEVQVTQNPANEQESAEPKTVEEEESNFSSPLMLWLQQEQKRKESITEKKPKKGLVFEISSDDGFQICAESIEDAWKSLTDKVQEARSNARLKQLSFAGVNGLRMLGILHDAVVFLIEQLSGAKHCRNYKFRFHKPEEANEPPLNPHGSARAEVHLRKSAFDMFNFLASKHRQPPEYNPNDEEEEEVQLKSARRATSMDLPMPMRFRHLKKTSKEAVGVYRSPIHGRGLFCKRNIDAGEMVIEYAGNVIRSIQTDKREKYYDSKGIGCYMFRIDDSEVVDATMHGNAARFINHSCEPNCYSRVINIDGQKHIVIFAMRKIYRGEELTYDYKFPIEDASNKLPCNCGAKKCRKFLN
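Fluorescence polarization: 7 uM MLL-CXXC (stock) preincubated 5 min with compounds, then 50 nM fluorescein-HOX-A9 DNA (stock) added; 30 min ambient. Buffer 50 mM Tris-HCl pH 7.5, 50 mM NaCl, 1 mM DTT, 0.05% BSA.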
Starred values were filed as active, the others as inactive; ? = inconclusive; . = no result shown; ! = not active in a repeat; [ ] = another dose, or the depositor's remark. The sample as a whole holds a higher share of hits than the screen did.

SMILES | Menin-MLL TR inh | Menin-MLL FL inh | ClpP mod | p53 reactivator | MLL CXXC-DNA inh
COc1ccc(/C=C\C(=O)NC2CC(=O)N(c3ccccc3)C2)cc1OC (stereo not given) | . | . | 4% | . | .
Cc1nnc(SCC(=O)Nc2ccc(Oc3ccccc3)cc2)n1N | -13% | 4 | -2% | 7% | 2%
Cc1[nH]c(=O)c(C#N)c2c1COC(C)(C)C2 | 6% | -4 | . | 2% | 4%
CC(C)(C)[C@H]1CCC(=O)N(CCSc2ccc(Br)cc2)CC1 | . | . | 1% | . | .
Fc1ccc(Nc2nc(NCc3ccco3)nc3nccnc23)cc1 | . | . | -1% | . | .
O=C(Nc1ccccc1C(=O)NCc1ccco1)NC1CCCCC1 | -3% | 1 | 20µM* | 8% | -1%
COc1ccc2ccccc2c1/C=N/n1cnnc1 | -8% | -2 | -10% | . | 1%
CC(C)n1cc2c(c1-c1ccccc1Cl)c(=O)n(C)c(=O)n2C | . | . | -16% | . | .
Cc1ccc(C(=O)Nc2cc(-c3nc4cc(Cl)ccc4o3)ccc2C)c(C)c1 | . | . | 0% | . | .
O=C(Nc1ccccc1-c1nnc(SCc2ccc(Cl)cc2)o1)c1ccccc1 | 9% | 2 | 10µM* | 1% | 5%
CC1=C(C(N)=O)C(c2cccnc2)n2nc(-c3cccc(C)c3)nc2N1 (stereo not given) | -17% | 0 | 32µM* | 0% | 2%
O=c1c(Cl)c(O)c2cccc3c4ccccc4n1c23 | 34% | 2 | 14µM* | 1% | 5%
CCn1c(C)nc2cc(-c3nc4n(n3)Cc3ccccc3-4)ccc21 | 28µM* | 1 | ? | -63% | -9%
CCn1cc2c(n1)-c1c(oc(C(=O)Nc3cccc(C(F)(F)F)c3)c1C)CC2 | . | . | 35µM* | . | .
COc1ccc(NC(=O)c2oc3c(c2C)-c2nn(Cc4ccccc4Cl)cc2CC3)cc1OC | . | . | -9% | . | .
Cc1ccc(-c2nc(SCC(=O)NCC3CCCO3)c(-c3ccc(C)cc3)[nH]2)cc1 (stereo not given) | 5% | -1 | 25µM* | -4% | 10%
COc1ccc(OCc2cc(C(=O)NC(C)Cc3cnccn3)no2)c(Cl)c1 (stereo not given) | 0% | -5 | 0% | ? | 13%
Cc1ccc(CNC(=O)c2ccccc2NS(=O)(=O)c2ccc(Cl)nc2)cc1 | ? | 3 | -15% | -14% | 5%
CN(C)c1ccc(-c2noc(C3CCN(S(=O)(=O)c4cccc(Cl)c4)CC3)n2)cc1 | -26% | 9 | 20µM* | 5% | 8%
O=S(=O)(CCC(F)=C(F)F)c1nnnn1C1CCCCC1 | -2% | 0 | . | . | .
Cc1ccc(-c2cc(C(=O)N3CCCC(C(F)(F)F)C3)c3ccccc3n2)o1 (stereo not given) | . | . | 16µM* | 4% | .
CC1CCN(C(=O)Cn2nnc(-c3cccs3)n2)CC1 | 6% | -6 | 0% | 5% | -2%
CC(=O)Oc1ccc(-c2nc(-c3ccccc3)no2)cc1 | . | . | 1% | . | .
Cn1c(=O)c2c(nc(N/N=C/c3ccc(OC(=O)c4ccco4)cc3)n2Cc2ccccc2)n(C)c1=O | 11% | 3 | 28µM* | -3% | 3%
Cc1ccc(C(=O)Nc2ccc3oc(-c4ccccc4C)nc3c2)cc1 | . | . | 4% | . | .
SMILES | Menin-MLL TR inh | Menin-MLL FL inh | ClpP mod | p53 reactivator | MLL CXXC-DNA inh
Cc1ccc(CSC2=Nc3ccccc3C3=NC(=O)CN23)cc1 | -22% | -4 | 3% | 4% | 3%
COC(=O)Cc1[nH]nc2c1C(c1cc(OC)c(OC)c(OC)c1)C(C#N)=C(N)O2 (stereo not given) | . | 2 | -2% | 2% | -7%
CCOCCCNC(=O)c1ccc2c(c1)NC(=O)C(CS(=O)(=O)Cc1ccc(F)cc1Cl)N2 (stereo not given) | . | . | 7.1µM* | . | .
CCCC(=O)Nc1c(-c2ccccc2OC)c(=O)c2ccccc2n1C | . | 4 | 1% | -1% | 6%
N#Cc1nc(Cc2ccccc2)oc1N1CCN(c2ccccc2)CC1 | 1% | 1 | -2% | 5% | -4%
O=S(=O)(c1ccccc1)c1nnn2c1nc(NC1CCCCCC1)c1sccc12 | . | . | -7% | . | .
NC(=O)c1ccccc1NS(=O)(=O)c1ccc2c(c1)OCCO2 | -1% | -4 | 25µM* | -2% | -7%
CCC(=O)NC1=C(C#N)C2(CCCC2)Cc2ccccc21 | 6% | -1 | 32µM* | -7% | -5%
CCN1CCCC1CNC(=O)c1cc2c(C)nc3ccccc3c2o1 (stereo not given) | -17% | -4 | 25µM* | 14% | -15%
CCOc1ccc(C(=O)N/N=C/c2ccc(-c3ccc(S(=O)(=O)Nc4ncccn4)cc3)o2)cc1 | . | 8 | 28µM* | -1% | -1%
O=C1c2ccccc2NC(c2ccc(O)cc2)N1Cc1ccco1 (stereo not given) | 2% | 2 | 32µM*! | -1% | 13%
COc1ccccc1-c1nn2c(-c3cc(C)[nH]n3)nnc2s1 | . | . | -4% | . | .
Cc1ccc(N2C(=O)c3ccccc3NC2C(C)Cc2ccc3c(c2)OCO3)cc1 (stereo not given) | -9% | 0 | 32µM* | 12% | 9%
CN(C)c1ccc(/C=C/c2cc[n+](C)c3ccc4ccccc4c23)cc1 | . | . | 1% | . | .
Cc1ccc(/C=C/c2nnc(-c3cccc(C)c3)o2)cc1 | -12% | -3 | 32µM* | 5% | 13%
CCN(C(=S)Nc1cc(S(=O)(=O)N2CCOCC2)ccc1Cl)c1cccc2ccccc12 | ? | -2 | 11µM* | 5% | 4%
COc1ccc(C(=O)N=c2nc(-c3ccccc3)n(-c3ccccc3)s2)cc1 | . | . | -2% | . | .
CCc1cccc(NC(=O)c2ccc3c(c2)c(C)c(C)n3Cc2ccc(F)cc2)c1 | . | . | 20µM* | . | .
CC1(C)C(=O)OC(C(=O)c2ccc(C(C)(C)C)cc2)C(C)(C)C1=O (stereo not given) | -2% | 2 | 32µM* | -1% | 0%
Cc1nc2ccc(C(=O)O)cc2c2c1CC(C)S2 (stereo not given) | 20µM* | 15 | 81% | -11% | 9%
CCCCc1nc2c(c3c1C[C@H](C)OC3)CN(C(=O)Nc1ccc(OC)cc1)CC2 | -8%[11.7 µM] | -6[11.7 µM] | . | . | .
Cc1cc(C)cc(OCC(=O)NC(Cc2c[nH]c3ccccc23)C(=O)O)c1 (stereo not given) | . | . | -5% | . | .
